Legend:
Conditions in all cases: concentration: 1 μM, replicates: in singlicate; n = 1
MRCKB = system: T1, MRCKB
T1 construct: gene CDC42BPB

MST1R = system: MST1R
MST1 = system: T2, MST1
T2 construct: gene STK4

MST2 = system: T3, MST2
T3 construct: gene STK3

MST3 = system: T4, MST3
T4 construct: gene STK24

MST4 = system: MST4
MTOR = system: MTOR
MUSK = system: MUSK
MYLK2 = system: MYLK2
MYLK4 = system: MYLK4
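Further: KINOMEscan kinase panel screen.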

SMILES	%Inh (MRCKB) [%]	%Inh (MST1R) [%]	%Inh (MST1) [%]	%Inh (MST2) [%]	%Inh (MST3) [%]	%Inh (MST4) [%]	%Inh (MTOR) [%]	%Inh (MUSK) [%]	%Inh (MYLK2) [%]	%Inh (MYLK4) [%]
Cc1nc(N(C)[C@H]2CN(C(=O)CC#N)CC[C@H]2C)c2cc[nH]c2n1	0	3	0	37	8	0	25	0	0	0
CCS(=O)(=O)c1ccc(OC)c(Nc2ncc(-c3ccc(F)cc3)o2)c1.Cl [GW591947]	0	33	0	2	0	0	5	2	2	0
COc1ccc(CNC(=O)NC2CCN(c3ccnc(Nc4ccc(F)cc4)n3)C2)cc1 (stereo not shown) [GSK1379706]	12	41	0	9	6	0	28	4	6	17
COc1cc2nccc(Nc3ccc(OCc4ccc(NC(C)=O)cc4)cc3)c2cc1OC.Cl [GW440135]	0	12	0	20	0	1	15	3	0	0
CCCNC(=O)Nc1ccc(Oc2ncnc3ccn(C)c23)cc1	0	12	0	0	4	0	8	0	11	21
COc1cc(Nc2nccc(N3CCC(NC(=O)C4COc5ccccc5O4)C3)n2)cc(OC)c1OC (stereo not shown) [GSK1379761]	0	8	6	0	0	0	34	0	6	0
COc1ccc(Nc2nccc(N3CCC(NS(=O)(=O)c4ccc(NC(C)=O)cc4)C3)n2)cc1 (stereo not shown) [GSK1379729]	15	25	7	0	0	9	43	18	29	1
O=C(NCCNc1ccnc(Nc2ccc(F)cc2)n1)Nc1ccc2c(c1)OCO2 [GSK1379882]	0	6	0	22	11	0	11	0	15	9
CN1C(=O)C(Nc2ccccc2)=C(c2ccccc2)C1=O [SB-300079]	0	0	0	0	0	0	26	0	5	28
CC(C)(C)c1ccc(C(=O)Nc2cn3cc(-c4ccccc4)ccc3n2)cc1	0	26	0	43	0	0	45	0	34	0
COc1cccc(C2=C(N(C)c3ccccc3)C(=O)NC2=O)c1 [SB-334865]	0	10	5	0	0	0	19	2	9	0
COc1ccc(-c2coc3ccc(-c4nnc(SCc5cccc(C#N)c5)o4)cc23)cc1	0	33	15	13	25	0	0	18	7	0
COc1cc(Nc2ccnc3ccc(C(F)(F)F)cc23)cc(OC)c1OC [GW577382]	6	34	13	5	4	0	21	8	4	10
COC(=O)c1c(-c2ccccc2)c2cc(Br)ccc2c(=O)n1Cc1ccc(NC(=O)CCC(=O)O)cc1	0	43	12	27	7	0	32	0	0	1
COc1cc2ncn(-c3cc(OCc4ccncc4)c(C(N)=O)s3)c2cc1OC [GSK336313]	0	34	0	0	0	0	28	93.6	21	36
COc1cccc(C2=C(Nc3cccc(C(=O)O)c3)C(=O)NC2=O)c1 [SB-390770]	18	2	28	25	0	0	29	15	38	0

Source: paper PMC5540273 (PLoS ONE, 2017)
